Laboratory results reported in PMC12136788.
Changes are numbered by the printed parent chain. Whole data set: some 5,800 sequences, median “enrichment r” near 0.54, cut for the highest 2% near 16. The full list was thinned out, with the highest values kept by preference.

B1: ENSG00000115216:stop:overlap|stop_codon|ENSG00000115216|stop_codon|NA|stop_codon (ssRNA)
RNA: GGGAGUUCUACAGUCCGACGAUCACAAGUUCAAUUUUGCCAGGAACAGUACCCUCAACUCAGCCGCUGUCACCGUCUCCUCUUAGAGCUCACUCGGGCCAGGCCCUGAUCUGCGCUGUGGCUGUCCCUGGACGUGCUGCAGCCCAACAGAGGAUUGAGCAUCA
B2: chr11:13729208:13729309:+|3pUTR|ENSG00000197601|unk|FALSE|unique (ssRNA)
RNA: GGGAGUUCUACAGUCCGACGAUCAAAGUUGGUAGAUAUUUGAUUCUUCAUUUUUUGUUUUUUUCAUUAGUUGAAGUGGGUUUUAGUUUUGUUUAAAAUUAUAACCAGCGUAUUUUCACAUCAUUCUGUAAGUUAAAUGAUAUCCAACAGAGGAUUGAGCAUCA
B3: chr17:48622902:48623135:-|CDS|ENSG00000170689|control|control|control (ssRNA)
RNA: GGGAGUUCUACAGUCCGACGAUCUACCAGACGCUGGAGCUAGAGAAGGAGUUUCUGUUCAAUAUGUACCUCACCAGGGACCGUAGGCACGAAGUGGCCAGACUCCUCAAUCUGAGUGAGAGACAAGUCAAAAUCUGGUUUCAGCAACAGAGGAUUGAGCAUCA
B4: chr13:99866285:99866388:+|CDS|ENSG00000125246|unk|FALSE|unique (ssRNA)
RNA: GGGAGUUCUACAGUCCGACGAUCUAUUCUCUACGCCCGGCAAAAGAUUGUUGUCAUAGCGAAAGCCUUUGGUCUCCAAGCCAUAGAUCUGGUGUACAUUGACUUUCGAGAUGGAGCUGGGCUGCUUAGACAGUCACGAGAAGGCAACAGAGGAUUGAGCAUCA
B5: ENSG00000198589:be:win_1301|CDS|ENSG00000198589|bound_else_gene|NA|bound_elsewhere_windowed (ssRNA)
RNA: GGGAGUUCUACAGUCCGACGAUCCAUCUCCUAAGGACAACCCUUCAAUUUUUGUUCAUUCACCACAUGCACUCAUGCUCCAGGAUGUAAAGGCAGUUUUAACACAUUCCAUCCAAAGUGCAAUGCAUUCAAUUGGAGGAGUACCAACAGAGGAUUGAGCAUCA
B6: chr15:59095394:59095499:+|3pUTR|ENSG00000157450|unk|FALSE|unique (ssRNA)
RNA: GGGAGUUCUACAGUCCGACGAUCUAAAUACCAUCCUUAAUACUGGGAACAGAAUACAACCCAUAUAAAUCAGAUGCAGGUGGUAGUCACAUCACCAGAGUGAUCAGUAUAAAUUUUCUUGGUGUAUCCUUUUCCUUUCAACACCAACAGAGGAUUGAGCAUCA
B7: chr1:193029531:193029688:-|CDS|ENSG00000116750|unk|total|mutant (ssRNA)
RNA: GGGAGUUCUACAGUCCGACGAUCUUGAUAUCUUCACUUUUAUAUUUUACCGGUAAUUAAUAAUGCUUGUGCUACUCAAGCCACCGUGAGUGUGUUACUGAACUGUACCCACCAGGAUGUCCAUUCCGGCGAGACAUUAUCAGACAACAGAGGAUUGAGCAUCA
B8: chr1:193029531:193029688:-|CDS|ENSG00000116750|unk|FALSE|unique (ssRNA)
RNA: B7 RNA with C49U, C50A, C83U, C84A, C125U, C126A
B9: chrX:115010634:115010735:-|CDS|ENSG00000123496|msi1|FALSE|unique (ssRNA)
RNA: GGGAGUUCUACAGUCCGACGAUCUGGAUCAUCAGAGAACAAGCCUAUCAGAUCCAGUUAUUUCACUUUUCAGCUUCAAAAUAUAGGUGAUGUAAACCAACAAACAACUUCAAAUUCAUUGUUUCUAGUUUAGGCCAUUUACAACAACAGAGGAUUGAGCAUCA
B10: chr7:30424526:30425710:-|three_prime_utr|ENSG00000106100|control|control|control (ssRNA)
RNA: GGGAGUUCUACAGUCCGACGAUCAAACUCCCUAAGUACCCGCUACAAUUCUGCAGAAAAAGAAUGUGUCUUGCGAGCUGUUGUAGUUACAGUAAAUACACUGUGAAGAGACUUUAUUGCCUAUUAUAAUUAUUUUUAUCUGAACAACAGAGGAUUGAGCAUCA
B11: chr9:137457406:137457901:-|CDS|ENSG00000165802|control|control|control (ssRNA)
RNA: GGGAGUUCUACAGUCCGACGAUCCGCCUGUCCCUCGUCUCCAACGGCUGCUACGAGGGCAGCCUCUCAGAGGAGCCCAGCAUUAGGAAGCCCGCAGGCGAGGGCCCUCAGCCUCGAGUGUACACCAUCUCUGGGGAGCCUGCCCAACAGAGGAUUGAGCAUCA
B12: chr14:44928120:44928223:-|3pUTR|ENSG00000179454|unk|FALSE|unique (ssRNA)
RNA: GGGAGUUCUACAGUCCGACGAUCUAGUACAGCAGGCCUCCCAGUGCUGAUGUAAAUAUUUGAGCAGUGUUUAGUACCAUUCUUAGUGCAUAUUAAUUUUUUUAUAUAUCCUUAUAAUUUUAGUUUUUUAAGAUCUUUGCUUUUCAACAGAGGAUUGAGCAUCA
B13: chr2:224511460:224511569:-|CDS|ENSG00000036257|unk|total|mutant (ssRNA)
RNA: GGGAGUUCUACAGUCCGACGAUCGAAAGCCAGAAAUUUUCCGCAGAAAACCGUGCUUCAGUAUAUAUAAAGAAAGCCGAAGCCCGAAUUAAUGAAGAAACCGAACGAGUGAUGCACUGCCUUGACAAAUCAACGGAAGAACCACAACAGAGGAUUGAGCAUCA
B14: chr10:62095068:62095169:+|3pUTR|ENSG00000150347|msi1|FALSE|unique (ssRNA)
RNA: GGGAGUUCUACAGUCCGACGAUCCCAUUUGCUUCAAUUAAUUAUUUACCUUCCUGUGGAAUAAUAUAUAUAUAUAUAUUUAAUAGAACCAUAGAUAGACUAGUAGAAUUUAGAUUAUAAAUGUGUGAGUGCAGAUUAUCCUGCCAACAGAGGAUUGAGCAUCA
B15: chr9:21239001:21239365:-|three_prime_utr|ENSG00000228083|control|control|control (ssRNA)
RNA: GGGAGUUCUACAGUCCGACGAUCCAAAAUUUUCAAAUGUUUUCAGGAGUGUAAAGAAGCAUCAUGUAUACCUGUGCAGGCACUAGUCCUUUACAGAUGACCAUGCUGAUGUCUCCUUUCAUCUAUUUAUUUAAAUAUUUAUUUCAACAGAGGAUUGAGCAUCA
B16: chr7:127374855:127374969:-|CDS|ENSG00000048405|unk|FALSE|unique (ssRNA)
RNA: GGGAGUUCUACAGUCCGACGAUCCCUAGAAGCCAUAUAUCCAAGUGUGGACAAACGAGAAUAUAUUAUUAAGCUAGAACCCAUAGAAACUAAUCAAAAUGCAGUAUUUCAAUAUAUUUCGAGGACUGAUAAUCCUAUUGAAGUCAACAGAGGAUUGAGCAUCA
B17: chr7:127374855:127374969:-|CDS|ENSG00000048405|unk|total|mutant (ssRNA)
RNA: B16 RNA with U26C, A27C, U74C, A75C, U83C, A84C
B18: chr10:62095068:62095169:+|3pUTR|ENSG00000150347|msi1|total|mutant (ssRNA)
RNA: GGGAGUUCUACAGUCCGACGAUCCCAUUUGCUUCAAUUAAUUAUUUACCUUCCUGUGGAAUAAUAUAUAUAUAUAUAUUUAACCGAACCACCGACCGACCCGCCGAAUUCCGAUUAUAAAUGUGUGAGUGCAGAUUAUCCUGCCAACAGAGGAUUGAGCAUCA
B19: ENSG00000070961:be:win_4451|3pUTR|ENSG00000070961|bound_else_gene|NA|bound_elsewhere_windowed (ssRNA)
RNA: GGGAGUUCUACAGUCCGACGAUCGUUUUGAAGCAACUGUUUAAUUUUUAAAAUUUUUGAAAACUUGCUAAUAACCUUUUGUUCAGAAUUUAGUAGAUUGUUUAAUGCAGGACAUCAACUACAUAAUGAAAGAUGCUUGAAAUGCAACAGAGGAUUGAGCAUCA
B20: chr14:44928120:44928223:-|3pUTR|ENSG00000179454|unk|total|mutant (ssRNA)
RNA: B12 RNA with U24C, A25C, U71C, A72C, U83C, A84C, U120C, A121C
B21: chr2:224511460:224511569:-|CDS|ENSG00000036257|unk|FALSE|bound_elsewhere (ssRNA)
RNA: B13 RNA with C40U, C41A, C50U, C51A, C76U, C77A, C83U, C84A, C100U, C101A
B22: ENSG00000039319:stop:overlap|stop_codon|ENSG00000039319|stop_codon|NA|stop_codon (ssRNA)
RNA: GGGAGUUCUACAGUCCGACGAUCCCAACUCUAGUUUACCAUUAGAAAUAGAAUUAGUGUUUUUCAUUAUAGAACAUCUUUUUUAGUGAAAGAAUGUGCCAUAUUACAUAUUGCAACCUAAUUUGUUAAAACUAACUCCAGCACCAACAGAGGAUUGAGCAUCA
B23: chr6:89631235:89631336:+|3pUTR|ENSG00000135299|msi1|FALSE|unique (ssRNA)
RNA: GGGAGUUCUACAGUCCGACGAUCUGAAGUUUGAAAGCUCAGAUUAAGCAAGCCAUGCCAAGAAACUGGACGAUGUGUAAGCCUAGACUCUAAAAUUCAAGAUGUGUGAAAUAAUAUAAGUCAAAAGCAAGAAAAACGUAAUCCCAACAGAGGAUUGAGCAUCA

Target: MSI1 full-length (mouse, UniProt Q61474 1-362)
Sequence (Q61474 whole entry): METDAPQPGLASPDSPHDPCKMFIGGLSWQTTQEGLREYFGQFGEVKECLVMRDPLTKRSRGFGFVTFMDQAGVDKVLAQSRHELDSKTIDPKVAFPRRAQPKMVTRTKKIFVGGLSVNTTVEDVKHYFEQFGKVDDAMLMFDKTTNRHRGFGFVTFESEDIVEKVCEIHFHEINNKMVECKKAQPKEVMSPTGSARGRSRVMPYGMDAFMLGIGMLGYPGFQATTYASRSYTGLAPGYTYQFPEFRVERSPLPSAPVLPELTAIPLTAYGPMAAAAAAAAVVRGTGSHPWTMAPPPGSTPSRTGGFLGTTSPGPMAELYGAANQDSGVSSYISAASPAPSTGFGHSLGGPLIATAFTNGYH
Experiment: nsRBNS (natural sequence RNA bind-n-seq); RBNS binding buffer (assumed for nsRBNS): 25 mM Tris pH 7.5, 150 mM KCl, 3 mM MgCl2, 0.01% Triton X-100, 500 ug/ml BSA, 20 U/ml SUPERase-In, 4 C; UNK is unkempt and MSI1 is Musashi-1; names of the RNAs are library labels; protein concentration not given here; high values mean tight binding

| Binder | binding signal [enrichment R] |
| --- | --- |
| B1 | 0.763 |
| B2 | 1.97 |
| B3 | 0.411 |
| B4 | 0.39 |
| B5 | 0.284 |
| B6 | 0.744 |
| B7 | 1.15 |
| B8 | 30 |
| B9 | 1.74 |
| B10 | 3.46 |
| B11 | 0.4 |
| B12 | 35.6 |
| B13 | 0.432 |
| B14 | 21.1 |
| B15 | 0.493 |
| B16 | 28.2 |
| B17 | 0.508 |
| B18 | 9.42 |
| B19 | 0.619 |
| B20 | 8.16 |
| B21 | 36.5 |
| B22 | 0.848 |
| B23 | 0.258 |
